About 2,000 (36%) of roughly 5,500 compounds were called active. About 18% were inconclusive and are not listed. Cut-off read from the data, not from the text of the source: active = normalized growth mostly below about 0.91 (no sharp cut-off); inconclusive = no clear call, values can overlap the other calls; inactive = mostly above about 0.92. The list shows a part of the results.
Test: chemical genetic growth profiling, strain panel (AID 1159580);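 note: tested at 20 µM; growth read once vehicle control cultures reached saturation at 30 °C; 1 = growth at the plate median or of vehicle wells; lower values mean less growth of the strain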
Details: growth OD

Measured: normalized growth

CCC(=O)c1c(O)cc(O)cc1O
inactive: S. cerevisiae deletion strains, locus YKL009W, strain mrt4, hits give low values 1.03 | S. cerevisiae deletion strains, locus YKL068W, hits give low values 0.989 | S. cerevisiae deletion strains, locus YKL085W, strain MDH1 (second series), hits give low values 0.986 | S. cerevisiae deletion strains, locus YKL085W, strain MDH1, hits give low values 0.986 | S. cerevisiae deletion strains, locus YKL160W, strain elf1, hits give low values 0.972 | S. cerevisiae deletion strains, locus YKL190W, strain CNB1, hits give low values 1 | S. cerevisiae deletion strains, locus YKR001C, strain vps1, hits give low values 0.959 | S. cerevisiae deletion strains, locus YKR026C, strain gcn3, hits give low values 0.992 | S. cerevisiae deletion strains, locus YKR091W, strain srl3, hits give low values 0.988 | S. cerevisiae deletion strains, locus YLL001W, strain dnm1, hits give low values 0.99 | S. cerevisiae deletion strains, locus YLL026W, hits give low values 0.999 | S. cerevisiae deletion strains, locus YLL041C, strain sdh2, hits give low values 0.985 | S. cerevisiae deletion strains, locus YLR027C, strain aat2, hits give low values 0.987 | S. cerevisiae deletion strains, locus YLR039C, strain RIC1, hits give low values 0.938 | S. cerevisiae deletion strains, locus YLR058C, strain SHM2, hits give low values 1 | S. cerevisiae deletion strains, locus YLR102C, strain apc9, hits give low values 0.979 | S. cerevisiae deletion strains, locus YLR113W, strain HOG1, hits give low values 0.974 | S. cerevisiae deletion strains, locus YLR221C, strain rsa3, hits give low values 1.01 | S. cerevisiae deletion strains, locus YLR258W, strain gsy2, hits give low values 0.996 | S. cerevisiae deletion strains, locus YLR262C, strain YPT6 (second series), hits give low values 1.01 | S. cerevisiae deletion strains, locus YLR262C, strain YPT6, hits give low values 0.991 | S. cerevisiae deletion strains, locus YLR268W, strain sec22, hits give low values 0.968 | S. cerevisiae deletion strains, locus YLR320W, strain mms22, hits give low values 1.01 | S. cerevisiae deletion strains, locus YLR330W, strain CHS5, hits give low values 1 | S. cerevisiae deletion strains, locus YLR342W, strain FKS1 (second series), hits give low values 1 | S. cerevisiae deletion strains, locus YLR342W, strain FKS1, hits give low values 0.978 | S. cerevisiae deletion strains, locus YLR357W, strain rsc2, hits give low values 0.968 | S. cerevisiae deletion strains, locus YLR370C, strain arc18, hits give low values 0.981 | S. cerevisiae deletion strains, locus YLR371W, strain rom2, hits give low values 0.982 | S. cerevisiae deletion strains, locus YLR384C, strain iki3, hits give low values 0.98 | S. cerevisiae deletion strains, locus YLR418C, strain cdc73, hits give low values 0.94 | S. cerevisiae deletion strains, locus YML016C, strain PPZ1, hits give low values 0.999 | S. cerevisiae deletion strains, locus YML032C, strain rad52, hits give low values 0.981 | S. cerevisiae deletion strains, locus YML120C, strain ndi1, hits give low values 0.991 | S. cerevisiae deletion strains, locus YML124C, strain tub3, hits give low values 0.978 | S. cerevisiae deletion strains, locus YMR058W, strain fet3, hits give low values 0.978 | S. cerevisiae deletion strains, locus YMR078C, strain ctf18, hits give low values 0.976 | S. cerevisiae deletion strains, locus YMR125W, strain sto1, hits give low values 0.985 | S. cerevisiae deletion strains, locus YMR129W, hits give low values 0.988 | S. cerevisiae deletion strains, locus YMR205C, strain PFK2, hits give low values 0.998 | S. cerevisiae deletion strains, locus YMR223W, strain ubp8, hits give low values 0.978 | S. cerevisiae deletion strains, locus YMR231W, strain pep5, hits give low values 0.991 | S. cerevisiae deletion strains, locus YMR263W, strain SAP30, hits give low values 1.01 | S. cerevisiae deletion strains, locus YMR307W, strain GAS1, hits give low values 1.01 | S. cerevisiae deletion strains, locus YNL067W, strain RPL9B, hits give low values 1.01 | S. cerevisiae deletion strains, locus YNL071W, strain lat1, hits give low values 0.995 | S. cerevisiae deletion strains, locus YNL128W, strain TEP1, hits give low values 1.01 | S. cerevisiae deletion strains, locus YNL153C, strain GIM3, hits give low values 1.02 | S. cerevisiae deletion strains, locus YNL183C, strain NPR1, hits give low values 0.953 | S. cerevisiae deletion strains, locus YNL209W, strain ssb2, hits give low values 0.992 | S. cerevisiae deletion strains, locus YNL233W, strain BNI4, hits give low values 0.988 | S. cerevisiae deletion strains, locus YNL248C, strain rpa49, hits give low values 1 | S. cerevisiae deletion strains, locus YNL250W, strain rad50, hits give low values 0.981 | S. cerevisiae deletion strains, locus YNL271C, strain bni1, hits give low values 0.979 | S. cerevisiae deletion strains, locus YNL298W, strain CLA4, hits give low values 0.973 | S. cerevisiae deletion strains, locus YNL307C, strain MCK1, hits give low values 0.991 | S. cerevisiae deletion strains, locus YNL322C, strain KRE1 (second series), hits give low values 0.97 | S. cerevisiae deletion strains, locus YNL322C, strain KRE1, hits give low values 1.01 | S. cerevisiae deletion strains, locus YNR049C, strain mso1, hits give low values 0.987 | S. cerevisiae deletion strains, locus YNR052C, strain pop2, hits give low values 0.983 | S. cerevisiae deletion strains, locus YOL006C, strain TOP1, hits give low values 1.12 | S. cerevisiae deletion strains, locus YOL012C, strain htz1 0.785 | S. cerevisiae deletion strains, locus YOL147C, strain pex11, hits give low values 0.97 | S. cerevisiae deletion strains, locus YOR001W, strain rrp6, hits give low values 1.02 | S. cerevisiae deletion strains, locus YOR061W, strain CKA2, hits give low values 1.01 | S. cerevisiae deletion strains, locus YOR069W, strain VPS5, hits give low values 1 | S. cerevisiae deletion strains, locus YOR070C, strain gyp1, hits give low values 0.985 | S. cerevisiae deletion strains, locus YOR080W, strain dia2, hits give low values 0.981 | S. cerevisiae deletion strains, locus YOR083W, strain WHI5, hits give low values 0.983 | S. cerevisiae deletion strains, locus YOR106W, strain vam3, hits give low values 0.987 | S. cerevisiae deletion strains, locus YOR136W, strain idh2, hits give low values 0.984 | S. cerevisiae deletion strains, locus YOR144C, strain elg1, hits give low values 0.986 | S. cerevisiae deletion strains, locus YOR184W, strain ser1, hits give low values 0.992 | S. cerevisiae deletion strains, locus YOR231W, strain MKK1, hits give low values 1.01 | S. cerevisiae deletion strains, locus YOR265W, strain rbl2, hits give low values 0.982 | S. cerevisiae deletion strains, locus YOR270C, strain vph1, hits give low values 1.04 | S. cerevisiae deletion strains, locus YOR290C, strain snf2, hits give low values 0.973 | S. cerevisiae deletion strains, locus YOR316C, strain cot1, hits give low values 0.984 | S. cerevisiae deletion strains, locus YPL051W, strain arl3, hits give low values 0.973 | S. cerevisiae deletion strains, locus YPL055C, strain LGE1, hits give low values 1.02 | S. cerevisiae deletion strains, locus YPL078C, strain atp4, hits give low values 0.996 | S. cerevisiae deletion strains, locus YPL106C, strain sse1, hits give low values 0.938 | S. cerevisiae deletion strains, locus YPL240C, strain hsp82, hits give low values 0.991 | S. cerevisiae deletion strains, locus YPL241C, strain CIN2, hits give low values 0.996 | S. cerevisiae deletion strains, locus YPL256C, strain CLN2, hits give low values 0.997 | S. cerevisiae deletion strains, locus YPR119W, strain clb2, hits give low values 0.971 | S. cerevisiae deletion strains, locus YPR141C, strain kar3, hits give low values 0.974 | S. cerevisiae deletion strains, locus YPR163C, strain tif3, hits give low values 0.991 | S. cerevisiae deletion strains, locus YPR167C, strain met16, hits give low values 0.98 | S. cerevisiae deletion strains, strain wtn01, hits give low values 0.978 | S. cerevisiae strains, strain wild type, hits give low values 1.01

Source: PubChem BioAssay AID1159580 (chemical genetic matrix, 2015)
